# Results published in PubChem BioAssay.
# Where “and” joins values, the source holds several entries; their conditions need not be identical. Identical values can stand only once. Calls of active or inactive are those of the source.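 The calls were made as follows, unless noted: active = thallium flux through the channel raised or lowered by more than 3 SD from vehicle-only wells, actives on both sides; inactive = the rest.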
# Columns and labels:
# [1] = liver-stage malaria parasite growth inhibition, primary screen, cell-based, HepG2, luciferase luminescence, HepG2 viability (AID 624349; in the data active = parasite load remaining mostly below about 12%, no sharp cut-off; inactive = mostly above about 10%;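 also: 100% = mean of DMSO negative control wells on the same plate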); conditions: P. berghei liver stage in HepG2, luciferase luminescence, concentration not given here; parasite load remaining: stronger effect = lower value; viability: measured here: HepG2 viability without parasites
# [2] = Cy5 fluorescence interference with SSB-bound oligo, artefact control for HCV NS3 helicase inhibitor project, biochemical, NIH Clinical Collection, E. coli SSB (AID 743268; call rule not given here)
# [3] = system: Hepatitis C virus NS3 helicase; assay: HCV NS3 helicase inhibitors, primary screen, biochemical, fluorescence polarization, NIH Clinical Collection (AID 743270; call rule not given here); conditions: NS3 helicase binding to Cy5-dT15 DNA, stronger effect = higher value, concentration not given here
# [4] = target: Single-stranded DNA-binding protein (Escherichia coli (strain K12)) (UniProt P0AGE0); assay: E. coli SSB displacement from DNA, counter-screen for HCV NS3 helicase inhibitor project, biochemical, fluorescence polarization, NIH Clinical Collection (AID 743271; in the data active = inhibition above about 28%); conditions: stronger effect = higher value, concentration not given here
# [5] = fluorescence interference in NS3h assay format, artefact control for HCV NS3 helicase inhibitor project, biochemical, NIH Clinical Collection (AID 743272; call rule not given here;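 also: HCV NS3 helicase with a Cy5 labelled single stranded DNA probe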); conditions: fluorescence interference counterscreen, stronger effect = lower value
# [6] = target: 6-phosphogluconate dehydrogenase, decarboxylating (Homo sapiens) (UniProt P52209); assay: 6PGD enzyme inhibitors, primary screen, biochemical, human, recombinant enzyme, NADPH absorbance (AID 1159550;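 active = at least 20% inhibition of 6-phosphogluconate dehydrogenase activity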); conditions: recombinant 6PGD, NADPH absorbance 341 nm; at 10 µM; stronger effect = higher value
# [7] = sensitizers of A549 cells to miR-34 induction, primary screen, imaging, A549 dox-inducible miR-34, nuclei and caspase counts (AID 1347080;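 active = compounds whose cell count with miR-34 switched on is under 0.7 times the count with it off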); conditions: A549 miR-34 inducible, Hoechst nuclei count, 48 h
# [8] = survival rescue of mitochondrial mutant cells in low glucose, primary screen, MELAS cybrids, Rieske KO mouse fibroblasts, CellTiter-Glo (AID 1508586;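 active = mean z-score across replicates of 1.96 or higher in either the MELAS or the Rieske mutant cell line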;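 also: z relative to plate mean and SD of compound and empty wells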)
# [9] = target: NAD(+) hydrolase SARM1 (Homo sapiens) (UniProt Q6SZW1); assay: SARM1 TIR NADase inhibitors, cell lysate, NAD-Glo luminescence (AID 1508614;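 active = compound whose remaining NAD level is above about 45 nM, limit read from the data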;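 also: higher remaining NAD means stronger inhibition of SARM1 NADase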); conditions: SAM-TIR HEK293T lysate NADase, at 1 µM, stronger effect = higher value
# [10] = target: Mitogen-activated protein kinase 7 (Homo sapiens) (UniProt Q13164); assay: ERK5 transactivation activators in reporter cells, primary screen, cell-based, HTS (AID 1508626;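 active = luciferase signal above three times the same-plate solvent-only control wells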;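 also: luciferase driven by Gal4-ERK5 fusion binding five Gal4 sites before minimal TATA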); conditions: HeLa Gal4-ERK5 transactivation, 18 h, at 5 µM, stronger effect = higher value
# [11] = viability rescue of complex I mutant cybrids, primary screen, cell-based, galactose medium, ATP luminescence (AID 1645843;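 active = z-score of at least 1.8 in each of two replicates, scored against plate mean and spread of sample wells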;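 also: positive z means more ATP and so rescue of galactose-driven cybrid death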); conditions: complex I mutant cybrid cells, 72 h, stronger effect = higher value
# F380Y = assay: modulators of BK channel variants, profiling panel, selectivity assay, cell-based, U2OS BacMam, thallium flux, beta subunits (AID 1259406); conditions: at 30 µM;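 also: initial slope of Thallos dye fluorescence rise after thallium is added; log ratio against the mean of 0.3% DMSO vehicle wells on the same plate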
# F380Y/beta2Delta = assay: as above; conditions: at 30 µM
# [12] = target: Calcium-activated potassium channel subunit alpha-1 (Homo sapiens) + Leucine-rich repeat-containing protein 26 (Homo sapiens) (UniProt Q12791+Q2I0M4); assay: as above; conditions: F380Y/Slo1WT/gamma1, at 30 µM
# R275C = assay: as above; conditions: at 30 µM
# R275C/beta1 = assay: as above; conditions: at 30 µM
# R275C/beta2Delta = assay: as above; conditions: at 30 µM
# [13] = differential killing of epithelial or mesenchymal cells, primary screen, imaging, PC-3E GFP, TEM4-18 mCherry, co-culture (AID 1345086;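 active = compounds killing one labelled cell type while sparing the other, by normalised counts and ratio limits, not self-fluorescent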;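 as to all read-outs here: cells exposed to compound for 72 h before imaging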;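 as to red/green cell ratio (normalised): normalised mesenchymal count divided by normalised epithelial count so high means epithelial killing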); conditions: imaging cell counts, at 1 µM; for red/green cell ratio (normalised): actives lie on both sides, counts scaled to control wells, 1 = unselective
# [14] = hESC survival regulators, cell-based (AID 493140; call rule not given here;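 also: cells exposed to compounds for four days before counting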); conditions: human embryonic stem cell survival screen; stronger effect = higher value
# [15] = stronger effect = lower value, cell number ratio, induced over uninduced
# [16] = measured here: relative caspase fold change +Dox/-Dox
# [17] = measured here: total cells with miR-34 induction, stronger effect = lower value
# [18] = measured here: total cells without miR-34 induction
# [19] = MELAS cybrid survival, CellTiter-Glo 48 h, stronger effect = higher value
# [20] = Rieske KO mouse fibroblast survival, CellTiter-Glo 72 h
# [21] = measured here: epithelial PC-3E GFP cell survival
# [22] = measured here: mesenchymal TEM4-18 mCherry cell survival
# Sequence of 6-phosphogluconate dehydrogenase, decarboxylating (Homo sapiens) (P52209 whole entry, looked up): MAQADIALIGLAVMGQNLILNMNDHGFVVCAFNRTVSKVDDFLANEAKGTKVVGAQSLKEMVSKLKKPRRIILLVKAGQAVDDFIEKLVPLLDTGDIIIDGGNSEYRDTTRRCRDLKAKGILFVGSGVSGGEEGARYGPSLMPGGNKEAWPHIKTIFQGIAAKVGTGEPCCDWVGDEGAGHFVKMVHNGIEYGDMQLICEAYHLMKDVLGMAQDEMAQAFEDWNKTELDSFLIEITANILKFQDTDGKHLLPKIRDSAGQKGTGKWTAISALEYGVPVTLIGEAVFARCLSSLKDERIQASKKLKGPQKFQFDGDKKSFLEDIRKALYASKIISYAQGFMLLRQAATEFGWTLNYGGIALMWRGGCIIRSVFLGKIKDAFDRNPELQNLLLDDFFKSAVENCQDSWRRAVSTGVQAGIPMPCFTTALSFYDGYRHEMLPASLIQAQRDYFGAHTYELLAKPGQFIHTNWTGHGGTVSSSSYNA
# Sequence of NAD(+) hydrolase SARM1 (Homo sapiens) (Q6SZW1 whole entry, looked up, the tested form may be a part): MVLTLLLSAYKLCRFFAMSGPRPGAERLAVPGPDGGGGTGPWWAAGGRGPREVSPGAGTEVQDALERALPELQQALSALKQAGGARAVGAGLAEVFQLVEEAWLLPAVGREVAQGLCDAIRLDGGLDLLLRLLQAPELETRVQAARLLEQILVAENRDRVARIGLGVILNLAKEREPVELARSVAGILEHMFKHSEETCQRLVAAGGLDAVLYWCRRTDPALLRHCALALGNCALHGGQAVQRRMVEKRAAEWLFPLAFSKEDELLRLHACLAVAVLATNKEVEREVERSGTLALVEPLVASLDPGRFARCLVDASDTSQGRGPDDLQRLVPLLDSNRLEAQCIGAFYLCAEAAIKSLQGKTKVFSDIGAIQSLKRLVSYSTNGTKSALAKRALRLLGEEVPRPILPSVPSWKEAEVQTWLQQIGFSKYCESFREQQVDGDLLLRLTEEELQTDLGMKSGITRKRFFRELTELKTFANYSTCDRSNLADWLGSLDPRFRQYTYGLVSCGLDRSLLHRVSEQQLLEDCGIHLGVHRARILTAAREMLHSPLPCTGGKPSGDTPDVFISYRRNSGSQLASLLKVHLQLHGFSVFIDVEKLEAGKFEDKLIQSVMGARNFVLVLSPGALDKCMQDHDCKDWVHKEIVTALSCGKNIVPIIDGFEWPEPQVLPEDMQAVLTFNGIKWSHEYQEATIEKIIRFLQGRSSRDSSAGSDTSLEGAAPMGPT
# Sequence of Calcium-activated potassium channel subunit alpha-1 (Homo sapiens) + Leucine-rich repeat-containing protein 26 (Homo sapiens) (Q2I0M4 whole entry, looked up, one chain of several): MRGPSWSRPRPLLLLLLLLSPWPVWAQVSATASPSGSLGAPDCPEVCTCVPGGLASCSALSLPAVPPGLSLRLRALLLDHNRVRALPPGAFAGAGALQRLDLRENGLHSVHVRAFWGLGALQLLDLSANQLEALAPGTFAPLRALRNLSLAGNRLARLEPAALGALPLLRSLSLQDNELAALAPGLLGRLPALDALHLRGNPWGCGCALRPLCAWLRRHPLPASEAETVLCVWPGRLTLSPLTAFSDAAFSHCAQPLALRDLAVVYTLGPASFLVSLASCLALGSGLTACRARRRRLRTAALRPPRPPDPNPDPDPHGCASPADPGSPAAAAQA
# Sequence of Mitogen-activated protein kinase 7 (Homo sapiens) (Q13164 whole entry, looked up, the tested form may be a part): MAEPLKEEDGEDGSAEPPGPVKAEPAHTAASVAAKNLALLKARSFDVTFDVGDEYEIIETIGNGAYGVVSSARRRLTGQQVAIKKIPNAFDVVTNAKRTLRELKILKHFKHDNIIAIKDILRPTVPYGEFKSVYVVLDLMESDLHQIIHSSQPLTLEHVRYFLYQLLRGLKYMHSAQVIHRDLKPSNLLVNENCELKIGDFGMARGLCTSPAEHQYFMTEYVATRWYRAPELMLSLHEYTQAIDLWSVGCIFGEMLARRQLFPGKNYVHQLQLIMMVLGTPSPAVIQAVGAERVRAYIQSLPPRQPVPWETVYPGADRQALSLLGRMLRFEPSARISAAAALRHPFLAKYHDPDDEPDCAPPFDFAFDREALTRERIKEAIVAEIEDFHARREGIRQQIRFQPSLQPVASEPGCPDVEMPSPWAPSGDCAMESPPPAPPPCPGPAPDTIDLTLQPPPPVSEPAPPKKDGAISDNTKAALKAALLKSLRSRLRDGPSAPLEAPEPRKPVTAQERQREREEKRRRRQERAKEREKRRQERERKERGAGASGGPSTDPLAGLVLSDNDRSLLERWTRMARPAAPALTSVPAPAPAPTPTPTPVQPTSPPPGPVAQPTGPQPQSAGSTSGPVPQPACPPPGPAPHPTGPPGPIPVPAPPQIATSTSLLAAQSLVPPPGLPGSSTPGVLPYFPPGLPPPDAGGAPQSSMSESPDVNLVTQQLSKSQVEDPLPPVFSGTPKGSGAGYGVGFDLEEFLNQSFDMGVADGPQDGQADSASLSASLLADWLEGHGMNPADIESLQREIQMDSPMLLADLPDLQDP
smiles,measurement,setting,value
Nc1ccn([C@@H]2O[C@H](CO)[C@@H](O)C2O)c(=O)n1 (some centres undefined),parasite load remaining,[1],112% (inactive) and 32.3% (inactive)
same,viability,[1],77.2% and 77%
same,fluorescence ratio,[2],1 (inactive)
same,inhibition,[3],-5.15% (inactive)
same,inhibition,[4],-0.87% (inactive)
same,fluorescence ratio,[5],0.87 (inactive)
same,inhibition,[6],-3.33% (inactive)
same,fold change,[7]; [15],1.11 (inactive)
same,fold change,[7]; [16],1.22
same,cell count,[7]; [17],3020
same,cell count,[7]; [18],2720
same,z-score,[8]; [19],0.809 and -1.64 (inactive)
same,z-score,[8]; [20],2.19 and 0.364
same,remaining NAD,[9],10 nM (inactive)
same,luciferase signal,[10],88 AU (inactive)
same,z-score,[11],-1.98 (inactive)
same,log fold change Tl+ flux,F380Y,-0.0332 (inactive)
same,log fold change Tl+ flux,F380Y/beta2Delta,0.0269 (inactive)
same,log fold change Tl+ flux,[12],0.0371 (inactive)
same,log fold change Tl+ flux,R275C,0.00256 (inactive)
same,log fold change Tl+ flux,R275C/beta1,-0.0266 (inactive)
same,log fold change Tl+ flux,R275C/beta2Delta,-0.0193 (inactive)
CN=C(N)NCCC[C@H](N)C(=O)O,parasite load remaining,[1],97.7% (inactive)
same,viability,[1],72.8%
same,fluorescence ratio,[2],0.99 (inactive)
same,inhibition,[3],-3.56% (inactive)
same,inhibition,[4],-2.41% (inactive)
same,fluorescence ratio,[5],0.93 (inactive)
same,inhibition,[6],3.01% (inactive) and 12.6% (inactive)
same,red/green cell ratio (normalised),[13],1.23 (inactive)
same,normalised cell number,[13]; [21],0.78
same,normalised cell number,[13]; [22],0.95
same,fold change,[7]; [15],0.994 (inactive) and 0.867 (inactive)
same,fold change,[7]; [16],0.824 and 0.665
same,cell count,[7]; [17],9540 and 7760
same,cell count,[7]; [18],9600 and 8960
same,z-score,[11],0.22 (inactive)
Cn1cc[nH]c1=S,survival,[14],1.42 (inactive)
same,fluorescence ratio,[2],1.03 (inactive)
same,inhibition,[3],-3.18% (inactive)
same,inhibition,[4],-5.05% (inactive)
same,fluorescence ratio,[5],1.03 (inactive)
same,inhibition,[6],-12.3% (inactive)
same,red/green cell ratio (normalised),[13],0.96 (inactive)
same,normalised cell number,[13]; [21],1.12
same,normalised cell number,[13]; [22],1.08
same,z-score,[8]; [19],-0.106 (inactive) and 0.275 (inactive) and 0.138 (inactive)
same,z-score,[8]; [20],0.1 and 0.646 and -0.619
same,remaining NAD,[9],10 nM (inactive)
same,luciferase signal,[10],92 AU (inactive)
same,z-score,[11],1.27 (inactive) and 0.25 (inactive)
same,log fold change Tl+ flux,F380Y,0.00366 (inactive)
same,log fold change Tl+ flux,F380Y/beta2Delta,-0.00456 (inactive)
same,log fold change Tl+ flux,[12],-0.014 (inactive)
same,log fold change Tl+ flux,R275C,-0.00969 (inactive)
same,log fold change Tl+ flux,R275C/beta1,-0.000997 (inactive)
same,log fold change Tl+ flux,R275C/beta2Delta,-0.0252 (inactive)
CCCCCC1C(=O)CCC1CC(=O)OC (centres undefined),inhibition,[6],6.35% (inactive)
same,red/green cell ratio (normalised),[13],0.86 (inactive)
same,normalised cell number,[13]; [21],1.26
same,normalised cell number,[13]; [22],1.08
CC(=O)NC(C(=O)O)C(C)(C)SN=O (centres undefined),inhibition,[6],3.72% (inactive)
same,red/green cell ratio (normalised),[13],1.02 (inactive)
same,normalised cell number,[13]; [21],1.04
same,normalised cell number,[13]; [22],1.06
CCCCCCCC/C=C/CCCCCCCCOP(=O)([O-])OCC[N+](C)(C)C,inhibition,[6],17.1% (inactive)
same,red/green cell ratio (normalised),[13],0.71 (inactive)
same,normalised cell number,[13]; [21],1.36
same,normalised cell number,[13]; [22],0.96
